# Only some compounds are listed: those with a hit (about 19% of all), similar ones and a draw of the others.
# Giardia killer – Giardia lamblia killing; Giardia lamblia trophozoite viability; activity change, % at 7.66 µM, hits read low; 0.15% of 340,000 active; in the data active = activity change below about -80%; inconclusive = between about -30% and that limit;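 also: parasites exposed to compound for two days anaerobically before the ATP read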
#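 Killing of trophozoites was scored by loss of ATP luminescence after a 48 hrs anaerobic exposure to compounds at 37 deg C, using 100 cells per well.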
# IL-1B inflam inh – inflammasome signaling inhibition, IL-1 beta readout; THP-1 LPS/ATP IL-1B secretion, AlphaLISA, 16 h; stronger effect = lower value; activity change, % at 57.5 µM; 4.7% of 360,000 active; in the data active = activity change below about -50%; inconclusive = mostly about -30% to -49%
#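 THP-1 cells pretreated 1 hr with compounds (up to 57.5 uM final), then stimulated with LPS (250 ng/mL final) plus ATP (1.25 mM final); secreted IL-1B measured by AlphaLISA after 16 hr, decreased signal indicating inhibition.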
# TDP1 cell CPT – growth inhibition of DT40 Tdp1-/-;hTDP1 cells with camptothecin (screen for TDP1 inhibitors); AID 686979; chicken DT40 Tdp1-/-;hTDP1 cells + 20 nM CPT, ATP luminescence, 48 h; 12% of 420,000 active; Potency, µM (top dose mostly 46.2 µM), without a hit: top-dose activity change, negative = growth inhibition, usual class: inhibitors; also: potency is read from the fitted curve at half-maximal effect; nearly all actives have a fitted effect of over 55% in size
#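 Cell growth measured by CellTiter-Glo luminescence after a minimum 48 h, 37 C compound exposure with 20 nM CPT in Tdp1-knockout DT40 cells stably expressing hTDP1, seeded 400/well; qHTS titration format.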
# DT40 TDP1 no CPT – qHTS for Inhibitors of human tyrosyl-DNA phosphodiesterase 1 (TDP1): qHTS in cells in absence of CPT; DT40 Tdp1-/- hTDP1 cells, no CPT, ATP luminescence, 48 h; Potency, µM (highest dose often 46.2 µM), for the others: at the highest dose activity change, negative = growth inhibition, usual class: inhibitors; 15% of 420,000 active; AID 686978, 2013; also: potency is read from the fitted curve at half-maximal effect; nearly all actives have a fitted effect of over 55% in size
#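 Chicken DT40 Tdp1-/- cells complemented with human TDP1, screened without camptothecin (DMSO vehicle only), 400 cells/well. Compounds pin-transferred, cells incubated at 37 °C for at least 48 hr. Growth read as ATP-dependent luminescence (CellTiter-Glo, 30 min at RT).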
# TDP1 inh – TDP1 (human) enzyme inhibition. Q9NUW8. recombinant TDP1, AlphaScreen DNA substrate cleavage. Potency, µM (series often up to 130 µM), without a hit: at the highest dose activity change, negative = inhibition, hits mostly inhibitors. 0.28% of 350,000 active. AID 485290; also: potency is read from the fitted curve at half-maximal effect; nearly all actives have a fitted effect of over 40% in size
# Target sequence (Q9NUW8 whole entry, looked up): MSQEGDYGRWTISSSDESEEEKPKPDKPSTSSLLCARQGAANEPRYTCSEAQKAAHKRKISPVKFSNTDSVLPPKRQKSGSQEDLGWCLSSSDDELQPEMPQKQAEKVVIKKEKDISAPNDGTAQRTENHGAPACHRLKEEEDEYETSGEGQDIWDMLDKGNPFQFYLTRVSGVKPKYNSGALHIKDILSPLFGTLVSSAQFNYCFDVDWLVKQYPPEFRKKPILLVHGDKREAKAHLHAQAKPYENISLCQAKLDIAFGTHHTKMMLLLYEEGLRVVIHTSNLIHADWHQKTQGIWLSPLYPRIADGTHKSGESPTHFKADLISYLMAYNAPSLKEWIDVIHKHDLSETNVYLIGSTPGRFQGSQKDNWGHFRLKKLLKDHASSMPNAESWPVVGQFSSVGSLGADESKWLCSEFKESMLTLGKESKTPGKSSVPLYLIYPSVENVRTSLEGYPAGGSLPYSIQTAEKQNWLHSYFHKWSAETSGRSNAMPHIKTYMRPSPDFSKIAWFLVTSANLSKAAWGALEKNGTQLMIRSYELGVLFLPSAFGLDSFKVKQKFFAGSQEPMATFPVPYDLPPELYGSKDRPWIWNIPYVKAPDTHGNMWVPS
#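 AlphaScreen read-out: signal falls as enzyme removes the 3' tyrosine-FITC from a 5'-biotinylated DNA oligo (15 nM, 5 min, RT). Enzyme was E. coli-made recombinant Tdp1 at 1 nM, exposed to compound for 15 min beforehand; beads 10 ug/ml, 10 min.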
# ELG1 DNA repair – inhibitors of ELG1-dependent DNA repair in HEK293T cells; 2.3% of 330,000 active; HEK293T ELG1-luciferase reporter, luminescence, 16 h; DNA damage induced by 5-fluorouridine; Potency, µM (highest dose often 46.1 µM), for the others: at the top dose activity change, negative = inhibition, hits mostly inhibitors; also: potency is read from the fitted curve at half-maximal effect; nearly all actives have a fitted effect of over 55% in size
#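 Luminescence from the luciferase reporter, measured 30 min after ONE-Glo reagent at room temperature, was the read-out. Beforehand, 2,000 cells per well were exposed for 16 hr at 37 °C to 5-fluorouridine together with compound or vehicle.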
# * = called active by the depositor; ? = inconclusive; / = not tested or not shown; [ ] = dose if it differs, or a comment. Unless noted, calls follow the shape of the dose curve; as a rule, active = well fitted curve in the direction sought with a large enough effect; inconclusive = small, poorly fitted or top-dose-only effect, or another doubt; inactive = no such curve, though single readings can be large; an effect the other way counts as inactive or inconclusive. % is scaled to controls: 0 for no effect and ±100 for the full control effect.
SMILES,Giardia killer,IL-1B inflam inh,TDP1 cell CPT,DT40 TDP1 no CPT,TDP1 inh,ELG1 DNA repair
Brc1ccc(OCc2nnnn2-c2ccccc2)cc1,-1,-69*,0%,?,3%,6%
CCCc1nc2ccccc2c(C(=O)OCC(=O)Nc2ccc(S(=O)(=O)N3CCOCC3)cc2)c1CC,2,-67*,16µM*,16µM*,3%,21µM*
COc1ccc(CN2C[C@H]3CON(C)[C@H]3C[C@H]2c2ccc(-c3ccccc3)cc2)cc1,/,-2,?,?,/,/
Cc1cc(Br)ccc1NC(=O)CN(C)C(=O)c1ccc2ccccc2n1,21,0,-8%,-4%,0%,?
COC(=O)c1cc(NC(=O)c2cccc([N+](=O)[O-])c2C)ccc1Cl,3,-17,-24%,16µM*,0%,16%
CCNC(=O)C1(C)CCN1CCC(=O)c1ccc(Br)cc1 (stereo not given),/,0,21µM*,16µM*,/,/
Cc1ccc(-c2cc(C(=O)N3CCOCC3)c3ccccc3n2)cc1,22,16,3%,-11%,-3%,12%
Cc1cc(F)ccc1NC(=O)C(C(C)C)N1Cc2ccccc2C1=O (stereo not given),/,/,-13%,-27%,2%,/
CN(C)NC(=S)Nc1cccc(Cl)c1,?,-3,-4%,-13%,5%,0%
Cc1ccc(CN2CCCn3nc(C(=O)NCc4ccc(N(C)C)cc4)cc3C2=O)cc1,/,/,?,13µM*,6%,/
COc1cc(C(=O)Nc2nc3ccccc3[nH]2)ccc1OC(F)F,1,-20,21µM*,15µM*,11%,?
COc1cc(OC)c2c(-c3ccccc3)cc(=O)oc2c1C(CCN1CCOCC1)c1ccc2c(c1)OCO2 (stereo not given),-8,-15,15µM*,?,4%[56.1 µM],-3%
O=C(CN1CCN(C(=O)CNC(=O)c2ccc(N3CCCC3=O)cc2)CC1)Nc1cccc(F)c1,/,-13,1%,-4%,/,/
O=C(/C=C/c1ccco1)Nc1ccc(Cl)c(-c2nc3cc(Cl)ccc3o2)c1,/,/,?,26µM*,-6%[12.3 µM],/
COc1ccc(-n2c(N)c(C(=O)Nc3c(C)n(C)n(-c4ccccc4)c3=O)c3nc4ccccc4nc32)cc1,-15,-6,-23%,?,0%,?
COCCN1C=C(C(=O)OC)C(c2ccccc2C(F)(F)F)C(C(=O)OC)=C1,-3,-6,?,?,-1%,1%
O=C1CSc2ccc(C(=O)Nc3cccc(S(=O)(=O)Nc4ccc(Br)cc4)c3)cc2N1,?,?,18µM*,8.2µM*,5%,13µM*
COC(=O)C(Cc1ccc(OC(=O)c2ccccc2C)cc1)N1Cc2ccccc2C1=O (stereo not given),7,0,?,18µM*,3%,-1%
CCS(=O)(=O)c1nc(S(=O)(=O)c2ccc(Cl)cc2)c(N2CCOCC2)s1,-2,?,?,?,1%,-3%
CN1OC[C@@H]2CN(C(=O)C(C)(C)C)[C@H](c3ccc(-c4cc5ccccc5o4)cc3)C[C@@H]21,/,0,?,21µM*,/,/
COc1ccc(-c2nnc(SCc3ccccc3F)o2)cc1,-23,-7,-1%,-25%,-6%,?
COc1ccc(NC(=O)Cc2c(SC)c3ccccc3n2Cc2ccccc2)cc1,-14,1,?,?,3%,5%
CCCCc1c(O)cc(C)[nH]c1=O,-7,8,10%,-16%,0%,0%
O=[N+]([O-])c1cccc(/C=C/c2ccc3cccc(O)c3n2)c1,-2,42,4.6µM*,3.7µM*,/,?
O=C(CSc1nnc(COc2cccc3cccnc23)o1)N1CCCC1,-11,14,-4%,-27%,0%,11%
SMILES,Giardia killer,IL-1B inflam inh,TDP1 cell CPT,DT40 TDP1 no CPT,TDP1 inh,ELG1 DNA repair
C[C@@H](C(=O)NCc1ccco1)N1C(=O)N2CCc3c([nH]c4ccccc34)[C@@]2(C)C1=O,12,-5,?,?,/,-22%
CC(=O)Oc1ccc(N(C(C)=O)S(=O)(=O)c2ccc(Cl)cc2)c2ccccc12,17,57,29µM*,?,/,18µM*
COc1cc(/C=C/C(=O)c2ccc3c(c2)OCCO3)cc(OC)c1OC,?,-94*,?,?,/,?
CC(=O)c1ccc(OCc2cc(C(=O)N3CCC(c4ccncc4)CC3)no2)cc1,21,-12,12µM*,5.8µM*,6%,0%
COc1ccc(Cl)cc1NC(=O)CN(C)CC(=O)Nc1ccc(S(N)(=O)=O)cc1,13,-18,-3%,-10%,13%,-16%
O=C(NCc1ccccc1Br)c1cccs1,/,3,?,-29%,/,/
Cc1ccc(NC(C(=O)c2ccccc2)c2ccccc2)cc1 (stereo not given),-5,-73*,?,13µM*,/,/
CCc1nc(Nc2ccc(OC)c(OC)c2)c2nnn(Cc3ccccc3Cl)c2n1,10,-65*,-114%,16µM*,2%,13µM*
O=C(NCCOc1ccccc1)O[C@@H]1C(=O)c2cc(Br)ccc2O[C@H]1c1ccc2c(c1)OCO2,/,/,/,/,8%,/
CCOC(=O)N1CCN(Cc2nc(N)nc(Nc3ccc(C)cc3C)n2)CC1,0,4,-2%,-24%,3%,-4%
Cc1ccccc1Nc1c(-c2ccc(N3CCOCC3)cc2)nc2ccccn12,/,/,?,?,12%,/
COc1ccc2c(c1)c(CCNNC(=O)C(C)(C)C)c(C)n2C(=O)c1ccc(Cl)cc1,0,?,23µM*,16µM*,/,/
Cc1nn(Cc2ccc(C(=O)N3CCCC3)o2)c(C)c1[N+](=O)[O-],10,45,-16%,18%,4%,-2%
COC(=O)COc1c(Cl)cc(Cl)c2ccc(C)nc12,2,-2,-5%,0%,7%,?
CC(=O)NC1=NC(=O)/C(=C/c2cc(C)n(-c3cccc(C(=O)O)c3)c2C)S1,-13,4,2%,?,3.5µM*,-15%
CSCCC(NC(=O)c1ccccc1C)C(=O)O (stereo not given),3,-3,9%,4%,-3%,3%

# Screening data from PubChem BioAssay.
